Source: PubChem (National Center for Advancing Translational Sciences (NCATS))
Cruzain noTriton – qHTS Assay for Promiscuous and Specific Inhibitors of Cruzain (without detergent) | purified cruzain, Z-FR-AMC fluorescence, no detergent | Potency, µM, for inactives: max response, negative = inhibition, actives largely listed as inhibitors | Cruzipain (Trypanosoma cruzi), P25779 | 2.3% of 200,000 active;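 note: plate controls were enzyme without inhibitor for no effect and buffer without enzyme for full effect; nearly all actives have a fitted effect of over 40% in size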
Target sequence (P25779 123-467 limits assumed): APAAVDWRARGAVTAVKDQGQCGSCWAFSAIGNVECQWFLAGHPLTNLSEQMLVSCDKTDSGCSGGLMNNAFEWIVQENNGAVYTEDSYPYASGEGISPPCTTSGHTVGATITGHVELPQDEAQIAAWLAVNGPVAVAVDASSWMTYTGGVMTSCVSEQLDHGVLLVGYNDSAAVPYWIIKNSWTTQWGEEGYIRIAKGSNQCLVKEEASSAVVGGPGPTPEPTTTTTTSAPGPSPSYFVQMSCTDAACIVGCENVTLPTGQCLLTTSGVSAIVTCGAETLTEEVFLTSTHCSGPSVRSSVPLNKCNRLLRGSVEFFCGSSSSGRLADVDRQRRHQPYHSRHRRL
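Detergent-free condition (0.00005% Triton X-100) in acetate buffer pH 5.5 with DTT. 1.5 nM enzyme and compound were pre-mixed 15 min, then 2 uM Z-FR-AMC substrate added; reaction progress from fluorescence change between first and third reads (60 s).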
Cruzain inh Det – qHTS Assay for Promiscuous and Specific Inhibitors of Cruzain (with detergent) | Potency, µM, inactives show max response, negative = inhibition, usual class: inhibitors | purified cruzain, Z-FR-AMC fluorescence, 0.01% Triton | 0.43% of 200,000 active;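 note: plate controls were neutral wells for no effect and buffer without enzyme for full effect; nearly all actives have a fitted effect of over 40% in size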
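Sodium acetate buffer (100 mM, pH 5.5) containing 5 mM DTT and 0.01% Triton X-100 hosted 1.5 nM cruzain and test compound for 15 min at room temperature. Cleavage of 2 uM Z-FR-AMC was then tracked by fluorescence.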
The depositor's hits bear a star; ! = a repeat was not active. A selection: hits, their analogues and other compounds. The true share with any hit is near 2.5%. Calls come from the whole dose curve; as a rule, active = well fitted curve in the direction sought with a large enough effect; inconclusive = small, poorly fitted or top-dose-only effect, or another doubt; inactive = no such curve, though single readings can be large; an effect the other way counts as inactive or inconclusive. Potency is the fitted concentration of half-maximal effect.

Screening CCn1nc(C)c2c(-c3ccccc3)cc(=O)n(C(C)C(=O)NCCc3ccc(Cl)cc3)c21 (stereo not drawn) returned Cruzain noTriton inconclusive and Cruzain inh Det -9%.
O=c1c2ccccc2[nH]c(=S)n1CCc1ccccc1 was read as Cruzain noTriton inconclusive and Cruzain inh Det 2%.
CCC(C)c1ccc(OCC(=O)Nc2ccc(-c3nc4ncccc4o3)cc2)cc1 (stereo not drawn) was read as Cruzain noTriton 14% and Cruzain inh Det -5%.
CCOC(=O)c1c(NC(=O)COc2ccc(C)cc2C(C)(C)C)sc2c1CCC(C)C2 (stereo not drawn) was read as Cruzain noTriton 7% and Cruzain inh Det 0%.
CN[C@@H]1NC(=O)c2ccccc2N1Cc1ccc(F)cc1 was read as Cruzain noTriton -1% and Cruzain inh Det 14%.
Oc1ccc(Nc2nc(-c3ccc(Cl)cc3)nc3ccccc23)cc1 was read as Cruzain noTriton inconclusive and Cruzain inh Det -8%.
`O=S(=O)(Nc1nc2ccccc2nc1N1CCN(c2ccccc2)CC1)c1ccc(F)cc1` gave Cruzain noTriton 32µM* and Cruzain inh Det -3%.
For COC(=O)C1=C(C)Nc2sc(C(N)=O)c(N)c2C1c1ccncc1 (stereo not drawn) the results were Cruzain noTriton -12% and Cruzain inh Det -4%.
Screening COc1ccccc1-c1ccc2ncnc(N3CCN(C)CC3)c2c1 returned Cruzain noTriton -5% and Cruzain inh Det 0%.
Screening COc1ccc(-n2c(C)nn(C)c2=O)cc1 returned Cruzain noTriton -3% and Cruzain inh Det 11%.
For COc1ccc(C)c2sc(N(Cc3cccnc3)C(=O)c3cccs3)nc12 the results were Cruzain noTriton inconclusive and Cruzain inh Det -5%.
Screening COc1ccccc1NC(=O)CN1C(=O)C(C)(C)c2ccccc21 returned Cruzain noTriton 1% and Cruzain inh Det -1%.
For Cc1nc(C(=O)Nc2cccc(Cl)c2)nn1-c1cc(OC(C)C)c(Cl)cc1Cl the results were Cruzain noTriton inconclusive and Cruzain inh Det -1%.
For CC(/C=C1\N=C(SCc2ccccc2Cl)SC1=O)=C\c1ccccc1 the results were Cruzain noTriton 25µM* and Cruzain inh Det -5%.
Screening COc1ccccc1NS(=O)(=O)c1cc([N+](=O)[O-])ccc1N/N=C/c1c[nH]c2ccccc12 returned Cruzain noTriton 10µM* and Cruzain inh Det 6%.
`O=C(Cn1c(=O)n(Cc2ccco2)c(=O)c2c3c(sc21)CCCCC3)c1ccccc1` gave Cruzain noTriton 25µM* and Cruzain inh Det -8%.
For CCOc1ccc(-n2c(SCC(=O)Nc3ccc(OC)cc3)nc3c(c2=O)SCC3)cc1 the results were Cruzain noTriton -5% and Cruzain inh Det -1%.
O=C(O)c1cc2ccccc2c(Cc2c(O)c(C(=O)O)cc3ccccc23)c1O was read as Cruzain noTriton 2% and Cruzain inh Det -7%.
`C(=N\Nc1nc2ccccc2[nH]1)/c1c[nH]c2ccccc12` gave Cruzain noTriton 16µM* and Cruzain inh Det inconclusive.
`CNC(=O)/C(C#N)=C/c1ccc(-c2ccc(OC)cc2[N+](=O)[O-])o1` gave Cruzain noTriton 0% and Cruzain inh Det 3%.
COc1ccc(-c2nc(NC(=O)c3ccc(OCC(=O)Nc4ccc(F)cc4)c(OC)c3)sc2C)cc1 was read as Cruzain noTriton -10% and Cruzain inh Det 0%.
For Cc1ccccc1NC(=O)CSc1nc2c(c(-c3ccco3)c1C#N)CCCC2 the results were Cruzain noTriton 7.9µM* and Cruzain inh Det -5%.
`CCOc1ccc(NC(=O)CCc2c(C)nc3cc(-c4ccc(Cl)cc4)nn3c2C)cc1` gave Cruzain noTriton -8% and Cruzain inh Det 1%.
CCCCc1ccc(/C=C2/C(=O)ON=C2c2ccccc2)s1 was read as Cruzain noTriton -6% and Cruzain inh Det -15%.
Cc1nc(-c2cccc(NS(=O)(=O)c3ccc4ccccc4c3)c2)cs1 was read as Cruzain noTriton 25µM* and Cruzain inh Det -1%.
COc1ccc(CNC(=O)C(C)n2nc(C)c3sc4ccccc4c3c2=O)cc1OC (stereo not drawn) was read as Cruzain noTriton -2% and Cruzain inh Det -3%.
Cc1oc(-c2ccc(C(=O)NCc3ccccc3Cl)cc2)nc1CN1CCc2ccccc21 was read as Cruzain noTriton inconclusive and Cruzain inh Det -5%.
Cc1nnc(SCC(=O)NCc2ccc(N(C)C)cc2)c2nn(-c3ccccc3)c(C)c12 was read as Cruzain noTriton 8% and Cruzain inh Det -7%.
For C/C(=N\Nc1nc(-c2cc(C)ccc2C)cs1)c1cc2ccccc2oc1=O the results were Cruzain noTriton 25µM* and Cruzain inh Det inconclusive.
For O=C(Nc1nnc(COc2ccc(Cl)cc2)s1)c1cccs1 the results were Cruzain noTriton 25µM* and Cruzain inh Det 3%.
Screening COc1ccc(CN(Cc2ccco2)c2cnc(S(C)(=O)=O)nc2C(=O)Nc2ccc(F)cc2)cc1 returned Cruzain noTriton -11% and Cruzain inh Det -4%.
`CC(C)=NNc1nc(-c2ccccc2)cs1` gave Cruzain noTriton -9% and Cruzain inh Det -1%.
Screening CCCNc1oc(-c2cccc3ccccc23)nc1C#N returned Cruzain noTriton 3.2µM* and Cruzain inh Det inconclusive.
`O=C(c1cccs1)N1CCCc2cc(NS(=O)(=O)c3ccc(F)cc3F)ccc21` gave Cruzain noTriton -3% and Cruzain inh Det -4%.
CCOC(=O)C1CCN(C(=O)c2ccc(OC)cc2OC)CC1 was read as Cruzain noTriton -28% and Cruzain inh Det 2%.
For N#Cc1ccc(-c2csc(NNC(=O)c3ccc(Br)cc3)n2)cc1 the results were Cruzain noTriton 7.9µM* and Cruzain inh Det -2%.
`O=C(COC(=O)c1cc(-c2ccccc2)nc2ccccc12)Nc1ccc2c(c1)OCO2` gave Cruzain noTriton inconclusive and Cruzain inh Det -4%.
Screening CCOC(=O)C1=C(CN(CC)Cc2ccccc2)NC(=O)NC1c1ccc(OC(C)C)cc1 (stereo not drawn) returned Cruzain noTriton 5% and Cruzain inh Det -8%.
For Nn1c(SCC(=O)Nc2ccccc2F)nc2ccccc2c1=O the results were Cruzain noTriton -5% and Cruzain inh Det -2%.
`COc1ccc(/C=N/Nc2ccc([N+](=O)[O-])cc2S(=O)(=O)N2CCN(C)CC2)cc1` gave Cruzain noTriton 2% and Cruzain inh Det -4%.
Screening N#C/C(=C/c1ccc(Cl)cc1)c1nc(-c2ccc(Br)cc2)cs1 returned Cruzain noTriton -9% and Cruzain inh Det -2%.
For Cc1ccc(-c2cn3c4c(=O)n(C)c(=O)n(C)c4nc3n2-c2cccc(Cl)c2)cc1 the results were Cruzain noTriton -1% and Cruzain inh Det 2%.
Screening CCOC(=O)c1c(NC(=O)c2cc3n(n2)C(C(F)(F)F)CC(c2cccs2)N3)sc(C)c1C (stereo not drawn) returned Cruzain noTriton 6.3µM* and Cruzain inh Det -6%.
Screening Oc1c(C=C2N=c3ccccc3=N2)sc(=S)n1C1CCCCC1 returned Cruzain noTriton 13µM*! and Cruzain inh Det -4%.
`Cc1ccc(NC2=C(C(=O)c3ccccc3)N(C)S(=O)(=O)c3ccccc32)cc1` gave Cruzain noTriton 20µM* and Cruzain inh Det -5%.
For CNc1nc(-c2ccccc2)nc(-c2ccccc2)c1C#N the results were Cruzain noTriton 7.9µM* and Cruzain inh Det -2%.
